The list is not random: actives were taken first. Their share in the collection is about 2.3%.
CHO-K1 Ca antag – nonselective inhibitor or artifact in parental CHO-K1 cells; inhibition, % at 3 µM; actives 0.6% (n = 360,000); ATP-induced calcium, Fluo-8 fluorescence;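 active = inhibition above a per-plate cutoff, the plate's mean sample inhibition plus 3 SD, cut at about 24% in these data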;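 also: 0% = DMSO plus EC80 ATP and 100% = DMSO alone without ATP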
CHO-K1 Ca PAM – M1 PAM counterscreen hit in parental CHO-K1 cells | activation, % at 3 µM | ATP EC20, Fluo-8 calcium fluorescence; 0% at ATP EC20, 100% at ATP max | AID 602247 | actives 0.02% (n = 360,000);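 active = activation above the run cutoff, the mean activation of all test compounds plus 3 SD, cut at about 40% in these data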;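 also: peak over basal fluorescence ratio in a 140 s read after ATP addition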
CHRM1 antagonist – antagonists of human M1 muscarinic receptor. AID 588852. inhibition, % at 3 µM. CHO-K1 hM1, Fluo-8 calcium fluorescence, ACh EC80 antagonist. P11229. actives 1.3% (n = 360,000);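 active = percent inhibition above its own plate's cutoff, namely the mean of that plate's compound wells plus 3 SD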;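 also: peak over basal fluorescence ratio during 140 s after agonist addition; 0% = ACh EC80 plus DMSO and 100% = DMSO alone without agonist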
Target sequence (P11229 whole entry, looked up): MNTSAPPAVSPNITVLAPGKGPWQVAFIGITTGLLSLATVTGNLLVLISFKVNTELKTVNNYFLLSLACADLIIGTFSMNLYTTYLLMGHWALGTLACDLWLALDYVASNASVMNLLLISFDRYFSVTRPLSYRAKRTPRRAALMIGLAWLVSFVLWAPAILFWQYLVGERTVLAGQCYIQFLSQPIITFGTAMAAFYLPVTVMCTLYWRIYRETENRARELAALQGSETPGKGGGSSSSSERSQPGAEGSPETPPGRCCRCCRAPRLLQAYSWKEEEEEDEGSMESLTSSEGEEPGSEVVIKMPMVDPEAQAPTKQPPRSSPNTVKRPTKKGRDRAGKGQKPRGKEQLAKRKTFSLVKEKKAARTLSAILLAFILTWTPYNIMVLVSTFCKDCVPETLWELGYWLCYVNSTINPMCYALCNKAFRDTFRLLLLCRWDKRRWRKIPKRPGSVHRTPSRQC
CHO-K1 Ca ag – M1 agonist counterscreen hit in parental CHO-K1 cells | AID 602248 | Fluo-8 calcium fluorescence; scaled to maximal ATP response, vehicle zero | actives 0.48% (n = 360,000) | activation, % at 3 µM; in the data active = activation above about 15%;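 also: untransfected CHO-K1 host cells lacking M1 receptor as counterscreen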
CHRM1 agonist – agonists of human M1 muscarinic receptor; P11229; CHO-K1 hM1, Fluo-8 calcium fluorescence, agonist mode; 0% DMSO, 100% acetylcholine EC100; AID 588814; actives 0.33% (n = 360,000); activation, % at 3 µM;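 active = activation above the run's mean compound activation plus 3 SD, cut at about 16% in these data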;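 also: peak over basal fluorescence ratio within a 140 s kinetic read after compound addition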
M1 PAM – positive allosteric modulators of human M1 muscarinic receptor; P11229; CHO-K1 hM1, Fluo-8 calcium fluorescence, ACh EC20; 0% = ACh EC20, 100% = maximal ACh; activation, % at 3 µM; actives 0.088% (n = 360,000); in the data active = activation above about 19%, passing the limit was not always enough
Starred values were filed as active, the others as inactive.

Screening Cc1onc(-c2ccccc2)c1NC(=O)OC(C)c1cccnc1 (centres undefined) returned CHO-K1 Ca antag -8, CHO-K1 Ca PAM 19, CHRM1 antagonist 25, CHO-K1 Ca ag 1, CHRM1 agonist -10 and M1 PAM -14.
Screening COc1ccc(-c2ccc(N3C(c4cc(OC)cc(OC)c4)=Cc4ccc(OC)cc4C3CC(C)=O)cc2)cc1 (centres undefined) returned CHO-K1 Ca antag -17, CHO-K1 Ca PAM 13 and CHO-K1 Ca ag 2.
`O=[N+]([O-])c1ccc(NC(=S)NCCc2ccc(F)cc2)cc1` gave CHO-K1 Ca antag 38*, CHO-K1 Ca PAM -7, CHRM1 antagonist 33*, CHO-K1 Ca ag 12, CHRM1 agonist -1 and M1 PAM -19.
`O=C(CN1CCCCC1)NN(Cc1ccccc1)c1ccccc1` gave CHO-K1 Ca antag 0, CHO-K1 Ca PAM 10, CHRM1 antagonist 61*, CHO-K1 Ca ag 1, CHRM1 agonist -13 and M1 PAM -34.
Screening Cc1ccc([N+](=O)[O-])cc1NC(=O)c1ccc(-c2ccccc2)cc1 returned CHO-K1 Ca antag 24*, CHO-K1 Ca PAM -6, CHRM1 antagonist 23, CHO-K1 Ca ag 0, CHRM1 agonist -2 and M1 PAM -8.
`CN(C)c1ccc(CNn2cnnc2SCC(=O)NC(C)(C)C)cc1` gave CHO-K1 Ca antag 14, CHO-K1 Ca PAM 9, CHRM1 antagonist 42*, CHO-K1 Ca ag 6, CHRM1 agonist -2 and M1 PAM -14.
For CCOc1ccc(OCCSc2nc3ccccc3[nH]2)cc1 the results were CHO-K1 Ca antag -1, CHO-K1 Ca PAM 7, CHRM1 antagonist 10, CHO-K1 Ca ag 9, CHRM1 agonist -3 and M1 PAM -6.
For CCOC(=O)c1c2n(c3c(NCc4ccccc4)ncnc13)CCCC2 the results were CHO-K1 Ca antag 24*, CHO-K1 Ca PAM -8, CHRM1 antagonist -8, CHO-K1 Ca ag 0, CHRM1 agonist -3 and M1 PAM 9.
For COc1cccc(NC(=O)CN(C)C(=O)c2cc(-c3ccc(F)cc3)nc3ccccc23)c1 the results were CHO-K1 Ca antag 10, CHO-K1 Ca PAM 1, CHRM1 antagonist 27*, CHO-K1 Ca ag 8, CHRM1 agonist 0 and M1 PAM -6.
Screening O=C1NC(Cc2ccc(O)cc2)c2nc3ccc(F)cc3c(=O)n2-c2cc3ccccc3cc21 (centres undefined) returned CHO-K1 Ca antag 9, CHO-K1 Ca PAM 19, CHRM1 antagonist 23*, CHO-K1 Ca ag 6, CHRM1 agonist -1 and M1 PAM -10.
Cc1ccccc1NC(=O)COC(=O)c1c[nH]c(=O)[nH]c1=O was read as CHO-K1 Ca antag -1, CHO-K1 Ca PAM 12, CHRM1 antagonist -2, CHO-K1 Ca ag 0, CHRM1 agonist -5 and M1 PAM 8.
S=C(NCc1cccs1)Nc1cccc(Cl)c1 was read as CHO-K1 Ca antag -4, CHO-K1 Ca PAM -12, CHRM1 antagonist 18, CHO-K1 Ca ag 8, CHRM1 agonist -2 and M1 PAM -17.
`COc1ccc(NC(=O)C2Cc3c(-c4cccc(C(N)=O)c4)ccnc3O2)cc1` (centres undefined) gave CHO-K1 Ca antag -18, CHO-K1 Ca PAM 12, CHRM1 antagonist -16, CHO-K1 Ca ag 1, CHRM1 agonist 0 and M1 PAM 6.
`O=S(=O)(CCN1CCN(C(c2ccccc2)c2ccccc2)CC1)C(F)(F)F` gave CHO-K1 Ca antag -14, CHO-K1 Ca PAM 2, CHRM1 antagonist 77*, CHO-K1 Ca ag 1, CHRM1 agonist -14 and M1 PAM -34.
`COc1ccc(C(=O)N/C(=C/c2ccc(Cl)cc2)C(=O)Nc2ccc(C(=O)O)cc2)cc1` gave CHO-K1 Ca antag 25*, CHO-K1 Ca PAM -32, CHRM1 antagonist 1, CHO-K1 Ca ag 0, CHRM1 agonist -2 and M1 PAM 2.
Screening Cc1nn(Cc2ccc(C(=O)Nc3ccccc3C(F)(F)F)o2)c(C)c1Br returned CHO-K1 Ca antag 2, CHO-K1 Ca PAM 4, CHRM1 antagonist 6, CHO-K1 Ca ag 2, CHRM1 agonist 1 and M1 PAM -7.
For O=C(Cn1c(C(F)(F)F)nc2ccccc21)N/N=C/c1ccco1 the results were CHO-K1 Ca antag 11, CHO-K1 Ca PAM 10, CHRM1 antagonist -6, CHO-K1 Ca ag 17*, CHRM1 agonist -10 and M1 PAM 13.

Screens (PubChem)
